HEK293 tox: HEK 293 cell cytotoxicity. HEK 293 viability, ATP luminescence (CellTiter-Glo), 48-72 h. 94,000 tested, 6.6% active. Potency, µM (highest dose often 115 µM), inactives show at the top dose activity change, negative = cytotoxicity, hits mostly inhibitors; further: nearly all actives have a fitted effect of over 60% in size
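ATP-coupled CellTiter-Glo luminescence served as viability read-out, recorded 10 min after reagent addition at room temperature. HEK 293 cells, 250 cells/well, had been incubated with pintool-transferred compound for 48 or 72 hr at 37 degree Celsius.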
NIH3T3 tox: kills NIH 3T3 cells; NIH 3T3 viability, CellTiter-Glo ATP luminescence, 48-72 h; Potency, µM (titrated, usually from 96.7 µM), for inactives: at the top dose activity change, negative = cytotoxicity, usual class: inhibitors; 94,000 tested, 4.3% active; AID 1345082; further: nearly all actives have a fitted effect of over 55% in size
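First NIH 3T3 cells are plated at 400 cells/well; next compound is pinned in; then plates incubate 48 or 72 hr at 37 °C; finally CellTiter-Glo is added and luminescence read after 10 min.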
NPR1 antag: blocks ANP-stimulated signaling of human Npr1 receptor | HEK293 hNpr1 GloSensor cGMP, ANP-stimulated luminescence | Potency, µM (series often up to 46.3 µM), for inactives: top-dose activity change, negative = inhibition, actives largely listed as inhibitors | 76,000 tested, 1.6% active | AID 1347048; calls by dose curve; further: nearly all actives have a fitted effect of over 60% in size
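Compound pre-incubated 30 min at room temperature on GloSensor-loaded HEK293 cells stably carrying hNpr1 and the pGS-40F cGMP biosensor. Stimulation uses hNppA at 0.1 nM final; luminescence is taken at baseline and 20 min post-agonist.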
Luciferase inh: blocks purified firefly luciferase enzyme activity. Potency, µM (titrated, usually from 115 µM), hits mostly inhibitors. purified P. pyralis luciferase, luminescence, biochemical. 76,000 tested, 2.5% active. P08659; further: nearly all actives have a fitted effect of over 65% in size
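Luminescence read by CCD imaging after purified firefly luciferase (10nM final) was added to substrate buffer holding 10uM D-luciferin and 10uM ATP, pH 7.5, pre-dosed with compound.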
Active calls of the source: *; i = inactive; ? = inconclusive; . = no result shown; [ ] = remark or other dose. An excerpt weighted towards active compounds, which were near 11% of everything screened. Unless noted, the call rests on the fitted dose curve; in most records, active means well fitted curve in the direction sought with a large enough effect; inconclusive means small, poorly fitted or top-dose-only effect, or another doubt; inactive means no such curve, though single readings can be large; an effect the other way counts as inactive or inconclusive. On the % scale 0 is the no-effect control and ±100 the full control effect; potency means the concentration at half of the fitted maximal effect.

SMILES	HEK293 tox	NIH3T3 tox	NPR1 antag	Luciferase inh
COc1ccc(OCC(O)CN2CCC(=O)N(Cc3ccccc3)Cc3cc4c(cc32)OCO4)cc1 (stereo not drawn)	44.7µM*	?	.	.
CN1CCN(Cc2cn3c(=O)n(C)cc(-c4cccc(OC(F)(F)F)c4)c3n2)CC1	?	?	1.3%[70.6 µM]	i
COc1ccc(-c2ccc(C(=O)N3CCCC3)c(Cl)c2)nn1	?	31.6µM*	.	.
C#CCNC(=O)[C@@H]1Cc2cn(Cc3nccn3C)c3cccc(c23)[C@H](CC(C)C)N1	?	?	1.6%[70.6 µM]	i
COCCNC(=O)Cc1c[nH]c2ncc(-c3ccccc3)cc12	-16.5%[172 µM]	?	-0.3%[70.6 µM]	i
COC(=O)c1ccc(COC[C@@H]2CN(C(C)C)S(=O)(=O)[C@H]2c2ccccc2)cc1	39.8µM*	?	.	.
COc1cccc(-c2cc(-c3c(C)noc3C)c3cncn3c2)c1	?	39.8µM*	-15.1%[70.6 µM]	i
Nc1nc(C2CC(N)C2)cc(N2CCN(C3CCCC3)C(=O)C2)n1 (stereo not drawn)	-2.6%	-0.6%	0.8%	i
CC1(CNc2ccccc2)COc2ccc(C(=O)NCc3ccc(F)cc3)cc2N1 (stereo not drawn)	70.8µM*	44.7µM*	-19.1%[70.6 µM]	i
CCOc1ccc(NC(=O)CCC2CCCN(S(=O)(=O)c3ccc(F)cc3)C2)cc1 (stereo not drawn)	?	-26.6%	.	.
CCOc1ccccc1-c1noc(-c2ncn3c2COC(c2ccc(OC)cc2)C3)n1 (stereo not drawn)	?	?	5.0%	i
O=C(NC1CCCC1)C1CCCCN1Cc1ccc(-c2ccsc2)cc1 (stereo not drawn)	25.1µM*	?	.	.
CCCCNC(=O)c1cccc2c1CCN2C(=O)c1ccc(F)cc1	?	-22.9%	4.9%	i
O=C(NCc1ccncc1)c1nc2c(o1)CCN(Cc1nccs1)CC2	?	-22.0%[138 µM]	-15.7%[70.6 µM]	i
Cc1noc(-c2ccc3c(c2)OCO3)c1C(=O)NCc1cc(F)cc(F)c1	31.6µM*	?	1.9%	i
Cc1noc(-c2ccc3c(c2)OCO3)c1C(=O)NCCCCc1ccccc1	?	?	-16.5%	i
Cn1ccc2cc(-c3ccc4c(n3)c(=O)ncn4CC3CC3)ccc21	-22.3%[172 µM]	?	-10.9%[70.6 µM]	44.7µM*
COCCn1c(=O)c(C(=O)N2CCN(C(=O)c3ccc(C)cc3)CC2)nc2cccnc21	2.8%	-18.6%	.	.
Cc1ccc(-c2noc([C@@H]3CCCN3C(=O)c3cc(F)ccc3Cl)n2)cc1	?	?	-19.9%	i
Cc1cc(C)cc(NC(=O)N2c3ccccc3CC2c2noc(C3CCOCC3)n2)c1 (stereo not drawn)	-26.3%	-25.4%	-7.3%	39.8µM*
CC(C)C[C@@H]1N[C@H](C(=O)NC2CCC2)Cc2cn(Cc3ccccn3)c3cccc1c23	28.2µM*	35.5µM*	-24.4%[70.6 µM]	i
Cc1cc(N2CCC(NCc3noc(C)n3)CC2)nc(-c2ccccc2O)n1	?	?	-1.5%	i
CC1=C[C@@H](CN2CCC(CO)CC2)[C@H](C(C)C)C[C@H]1Cc1nnc(-c2ccncc2)o1	-21.2%[172 µM]	-25.7%[138 µM]	4.3%[70.6 µM]	i
Cc1ccc(C(=O)N2CCN(C(=O)c3nnn4c3COC(c3ccc(Cl)cc3)C4)CC2)cc1F (stereo not drawn)	-15.9%	-11.8%	-1.2%	i
O=C(Nc1cccnc1)[C@@H]1C[C@@H](c2ccc(F)cc2)N(CCOc2ccccc2)C1	?	89.1µM*	?	i
SMILES	HEK293 tox	NIH3T3 tox	NPR1 antag	Luciferase inh
CC(NC(=O)CCc1conc1-c1ccccc1)c1ccc(F)cc1 (stereo not drawn)	?	-3.2%	-4.4%	17.8µM*
CC(C)N(Cc1cccc(N2CCN(C(=O)c3c(Cl)cccc3Cl)CC2)c1F)[S+](C)(=O)[O-]	79.4µM*	?	.	.
CN(C)c1cccc(-c2cc3c(cn2)CN(Cc2ccncc2)CCN3)c1	?	?	-15.6%[70.6 µM]	?
COc1ccc2[nH]c3c(c2c1)CCNC31CCN(S(=O)(=O)c2cccnc2)CC1	25.1µM*	?	8.5%	i
COc1ccc(C(=O)N2CCCN(C)c3ccccc32)c(OC)c1	?	?	-21.6%	i
CCN(CC)c1cc(CCC(=O)NCCOC)ccn1	-4.6%	-10.7%	9.6%	i
COc1ccc(CN2CC(COc3ccccc3)Oc3ncccc3[S+]2(=O)[O-])cc1 (stereo not drawn)	22.4µM*	?	.	.
COc1cccc([S+](=O)([O-])N2CCc3nc(C(C)C)nc(-c4ccc(Cl)cc4)c3CC2)c1	-15.4%	1.5%	.	.
Cc1noc(C)c1-c1cc2c(cc(C)n2C)c(-c2ccccc2)n1	?	50.1µM*	1.3%[70.6 µM]	i
COc1ccc(-c2ccc3ncc(Nc4cnccn4)n3n2)cc1OC	?	25.1µM*	4.0%[70.6 µM]	i
Cc1ccccc1-c1cc(O)c2c(c1)CN(Cc1nccn1C)CCO2	?	-28.9%	-7.6%	i
Cc1ccc([S+](=O)([O-])N2CCCC(C(=O)N3CCC(c4nc5ncccc5[nH]4)CC3)C2)cc1 (stereo not drawn)	50.1µM*	?	.	.
Cc1ccc(C(=O)NCCNC(=O)c2ccc(-c3cncnc3)cc2)cc1	-26.5%	-23.3%	.	.
CN(Cc1ccccc1)C(=O)C[C@@H]1CCNC[C@@H]1Cc1cc(CC2CCCCC2)on1	28.2µM*	44.7µM*	?	i
COc1ccccc1CN1CCNc2cc(-c3ccnc(C)c3)ncc2C1	89.1µM*	?	-3.5%[70.6 µM]	70.8µM*
CC(=O)Nc1ccc(S(=O)(=O)N[C@H]2C[C@@H](c3nc(-c4ccccc4)no3)N(C)C2)cc1	39.8µM*	?	?	?
Cc1nc2c(c(-c3ccc(O)cc3)n1)CN(Cc1ccc(OC(F)(F)F)cc1)CCC2	35.5µM*	?	?	i
COCC1CN(Cc2cccc(C(F)(F)F)c2)CC12CCNCC2 (stereo not drawn)	89.1µM*	?	1.5%	i
Cc1nc(C)c(C(=O)N2CCC(Oc3ccc(-c4noc(C5CC5)n4)cc3)C2)s1 (stereo not drawn)	20µM*	?	?	i
COc1cccc(-c2cc3c(=O)n(CCNC(=O)c4cc(C)cc(C)c4)ccn3n2)c1	-17.7%	-14.8%	-21.8%	?
CC(C)C(=O)NC1CN(c2ccnc3ccnn23)C1	2.3%[172 µM]	-22.6%[138 µM]	.	.
O=C(Cc1cccc(F)c1)N1CCOc2ccc(CN3CCc4ccccc4C3)cc2C1	?	?	-29.6%	i
O=C1Cc2c(-c3ccccc3OCc3ccccc3)n[nH]c2CN1Cc1ccccn1	100µM*	?	-9.6%[70.6 µM]	i
CC(=O)N1CCN(C(=O)c2nc3sccn3c2-c2cccc(C(F)(F)F)c2)CC1	-1.0%	-18.8%	.	.
Cc1c(C(C)NC(=O)C(=O)c2ccco2)cnn1-c1cccc2ccccc12 (stereo not drawn)	44.7µM*	?	-7.8%	i
COc1ccc(-c2onc(C)c2C(=O)NCCc2ccc(F)cc2)cc1	?	-21.8%	-6.7%	i

Bioassay records deposited in PubChem BioAssay by National Center for Advancing Translational Sciences (NCATS).
